The values below come from the supplement of paper PMC6555819.

Test in all cases: PBM binding z-score (relative to random genomic background probes); higher = stronger binding; sequences stand for … in GC…GCGATTGACAGCGTAGAATGAAGG
The test system of assay [1] is FXR:RXRa (NR concentration 270 nM, RXRa partner concentration 90 nM). Summed up:
(§1)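 Ligand-free nuclear receptor dimers were applied to custom Agilent 4×180K protein-binding microarrays whose double-stranded probes carried direct-repeat seeds, single-nucleotide variants, half-site ablations and random human genomic background sequences in 34-nt variable regions. Incubation lasted 1 h. Binding z-scores were computed against the random background probes from regression-normalized fluorescence.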

The test system of assay [2] is LXRa:RXRa (NR concentration 270 nM, RXRa partner concentration 90 nM). In outline:
as §1

For assay [3], the system named is LXRa homodimer (NR concentration 270 nM). In outline: as §1
Assay [4] has as its system LXRb:RXRa (NR concentration 270 nM, RXRa partner concentration 90 nM). In outline: as §1
Assay [5] concerns LXRb homodimer (NR concentration 270 nM). In outline:
as §1

Assay [6] concerns PPARa:RXRa (NR concentration 270 nM, RXRa partner concentration 90 nM). In outline:
as §1

In assay [7] the test system is PPARg:RXRa (NR concentration 180 nM, RXRa partner concentration 90 nM). Summed up: as §1
The test system of assay [8] is PPARg:RXRa 270nM:90nM, anti-RXR (NR concentration 270 nM, RXRa partner concentration 90 nM). In outline:
as §1

Assay [9] relates to PPARg:RXRa 30nM:10nM, anti-RXR (NR concentration 30 nM, RXRa partner concentration 10 nM). Summed up: as §1
The subject of assay [10] is PPARg:RXRa 90nM:30nM, anti-RXR (NR concentration 90 nM, RXRa partner concentration 30 nM). In outline:
as §1

The subject of assay [11] is PPARg:RXRa DBDmut IVT, anti-RXR (DBD mutation: RXRa K156A/R161A, NR concentration 270 nM, RXRa partner concentration 90 nM). In outline:
as §1

For assay [12], the system named is PPARg:RXRa IVT, anti-PPARg (NR concentration 270 nM, RXRa partner concentration 90 nM). In outline: as §1
Assay [13] relates to PPARg DBDmut:RXRa IVT, anti-PPARg (DBD mutation: PPARg1 K132A/R137A, NR concentration 270 nM, RXRa partner concentration 90 nM). Summed up: as §1
The subject of assay [14] is PPARg DBDmut IVT, anti-PPARg (DBD mutation: PPARg1 K132A/R137A, NR concentration 270 nM). In outline: as §1
Assay [15] relates to PPARg homodimer (NR concentration 180 nM). In outline:
as §1

Assay [16] concerns PXR:RXRa (NR concentration 270 nM, RXRa partner concentration 90 nM). In outline: as §1
Assay [17] concerns PXR homodimer (NR concentration 270 nM). In outline:
as §1

Assay [18] concerns RARa:RXR (NR concentration 270 nM, RXRa partner concentration 90 nM). Summed up:
as §1

The subject of assay [19] is RARa homodimer (NR concentration 270 nM). Summed up:
as §1

Assay [20] relates to RARb:RXRa (NR concentration 270 nM, RXRa partner concentration 90 nM). Summed up:
as §1

On to TGAATGAGGTTATAAGAACAGGGAACGTTGCAAA, for which the PBM binding z-score was 1.63 in assay [1]; 1.18 in assay [2]; -0.262 in assay [3]; 1.03 in assay [4]; 0.118 in [5]; 2.32 in assay [6]. The PBM binding z-score in assay [7] came out at 1.33; in assay [8] it was 1.6; in assay [9], 0.909; in assay [10] it was 1.08; in assay [11] it was 0.968; in [12] it was 1.75. Moreover, the PBM binding z-score was 0.842 in assay [13]; 0.453 in assay [14]; 0.709 in assay [15]; 0.563 in assay [16]; -0.0582 in assay [17]; 1.32 in [18]. Further, the results for the PBM binding z-score in assay [19] and in assay [20] were -0.0801 and 1.11, respectively.

On to CCTACTGGGCCAAGAAGGTCATTGATGCCGATAA, for which the PBM binding z-score was 1.94 in assay [1]; 2.35 in [2]; 0.897 in assay [3]; 2.47 in assay [4]; -0.675 in assay [5]; 3.5 in assay [6]. Besides, the PBM binding z-score worked out at 2.17 in [7]; 2.94 in assay [8]; 0.664 in [9]; 1.87 in [10]; 3.62 in assay [11]; 3.76 in assay [12]. Further, the PBM binding z-score in [13] was -1.15; in [14] it was -1.07; in assay [15], 1.85; in assay [16] it was 3.13; in [17] it was 1.54; in assay [18] it was 3.23. The PBM binding z-score in assay [19] was determined as 0.531; in assay [20], 2.76.

As for AGAATGAGGTTACCAAAGATCAGGGATACGCTTG, the PBM binding z-score in assay [1] came out at 1.93; in [2], 5.68; in assay [3], 0.0211; in assay [4], 2.95; in [5], 0.0562; in assay [6] it was 3.28. Further, the PBM binding z-score was found to be 2.84 in assay [7]; 2.6 in assay [8]; 1.03 in assay [9]; 1.77 in [10]; 3.77 in assay [11]; 3.44 in assay [12]. For the same sequence, the PBM binding z-score in assay [13] was 1.54; in [14], 0.614; in [15] it was 0.494; in [16] it was 1.38; in assay [17] it was -0.284; in assay [18] it was 2.04. The PBM binding z-score in assay [19] was found to be 0.01; in assay [20], 1.98.

Consider AGTCAAAGTTCAGAACGAGGTAACGTAAAGCACG, for which the PBM binding z-score in [1] came out at 4.06; in [2] it was 3.73; in assay [3], 1.34; in assay [4] it was 1.78; in [5], 0.533; in assay [6], 3.26. Besides, the PBM binding z-score worked out at 4.48 in assay [7]; 4.72 in assay [8]; 1.77 in [9]; 4.12 in assay [10]; 0.0651 in assay [11]; 2.1 in [12]. In addition, the PBM binding z-score in assay [13] is 0.709; in [14], 0.236; in [15], 1.58; in [16], 3.14; in assay [17], 1.5; in assay [18], 2.94. The PBM binding z-score in [19] was 0.271; in assay [20] it was 4.01.

For TCTTGTAGATCAACATGAGGTTAAGAAAGATCGA, the PBM binding z-score in [1] worked out at 0.309; in assay [2] it was 1.61; in assay [3], 0.535; in assay [4] it was 1.19; in assay [5], 0.134; in [6], 1.62. Moreover, the PBM binding z-score in assay [7] was determined as 0.344; in assay [8] it was 1.66; in assay [9], 2.62; in [10], 2.31; in assay [11] it was 1.66; in assay [12], 1.07. The PBM binding z-score is 1.29 in assay [13]; 1.12 in assay [14]; -0.107 in assay [15]; 1.22 in assay [16]; -0.155 in assay [17]; 1.53 in assay [18]. The PBM binding z-score in assay [19] came to 0.226; in assay [20], 0.619.

For the sequence CCGACTGGGTCAGAAAGGTTACCATACCATCCGG, the PBM binding z-score in assay [1] is 1.8; in assay [2] it was 1.62; in assay [3] it was -0.0382; in [4], 1.61; in assay [5] it was -0.767; in assay [6], 3.21. For the same sequence, the PBM binding z-score in assay [7] is 3.13; in assay [8] it was 3.2; in assay [9] it was 0.873; in [10], 2.2; in assay [11] it was 3.31; in [12], 3.92. The PBM binding z-score in assay [13] is 0.245; in [14], -0.526; in [15], 2.08; in [16], 2.48; in [17], 0.43; in assay [18], 3.17. In addition, the PBM binding z-score in [19] was 0.179; in [20], 3.15.
